Measured values published in PubChem BioAssay (EPA / NIEHS).
Calls of active or inactive are those of the source. The calls were made as follows: active = hit-call score of the fitted dose curve at least 0.9, where 1 is the maximum; inactive = score below 0.9.

Key:
Details in all cases: mRNA level, 48 h; actives raise or lower the signal
[1] = read-out: Glutamate-cysteine ligase catalytic (GCLC), GCLC (gene 2729); experiment: LTEA_HepaRG_GCLC: Life Technologies and Expression Analysis (LTEA) Assay for Glutamate-cysteine ligase catalytic (GCLC) using HepaRG (AID 2283498)
Procedure, shortened: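 Oxidative-stress marker GCLC is measured as mRNA change in human HepaRG liver cells after 48 h chemical treatment in 0.5% DMSO, eight concentrations from 100 uM. Activity is fitted bidirectionally against vehicle.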

[2] = read-out: growth arrest and DNA damage 45 (GADD45G), GADD45G (gene 10912); experiment: LTEA_HepaRG_GADD45G: Life Technologies and Expression Analysis (LTEA) Assay for growth arrest and DNA damage 45 (GADD45G) using HepaRG (AID 2283499)
Procedure, shortened: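 Gain or loss of GADD45G mRNA, quantified by TaqMan qRT-PCR against three housekeeping genes, is fitted in both directions relative to 0.5% DMSO. Human HepaRG cultures receive test chemical for 48 h at up to 100 uM.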

[3] = read-out: Glutamate-cysteine ligase regulatory (GCLM), GCLM (gene 2730); experiment: LTEA_HepaRG_GCLM: Life Technologies and Expression Analysis (LTEA) Assay for Glutamate-cysteine ligase regulatory (GCLM) using HepaRG (AID 2283500)
Procedure, shortened: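 HepaRG, 48 h dosing, 100 uM top, half-log x8, 0.5% DMSO vehicle. Readout: GCLM mRNA by TaqMan qRT-PCR, housekeeping-normalized (ACTB/GAPDH/POLR2A). Curves fit bidirectionally vs DMSO baseline.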

[4] = read-out: Glutathione S-transferase M3 (GSTM3), GSTM3 (gene 2947); experiment: LTEA_HepaRG_GSTM3: Life Technologies and Expression Analysis (LTEA) Assay for Glutathione S-transferase M3 (GSTM3) using HepaRG (AID 2283501)
Procedure, shortened: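 HepaRG, plated 48 h, then serum-free induction medium; test chemical 48 h, duplicate; 100 uM top, half-log x8, 0.5% DMSO. Read-out: GSTM3 mRNA (TaqMan qRT-PCR, Fluidigm array). Bidirectional fit vs DMSO.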

[5] = read-out: Heat shock 70 kDa protein 1 (HSPA1A), gene 3303; experiment: LTEA_HepaRG_HSPA1A: Life Technologies and Expression Analysis (LTEA) Assay for Heat shock 70 kDa protein 1 (HSPA1A) using HepaRG (AID 2283502)
Procedure, shortened: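 HepaRG, 48 h exposure, 8-pt half-log CRC from 100 uM in 0.5% DMSO, duplicates. Readout: TaqMan qRT-PCR of HSPA1A mRNA, housekeeping-normalized (ACTB/GAPDH/POLR2A). Bidirectional fit vs 0.5% DMSO baseline.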

[6] = read-out: Hypoxia-inducible factor 1-alpha (Homo sapiens) (UniProt Q16665); experiment: LTEA_HepaRG_HIF1A: Life Technologies and Expression Analysis (LTEA) Assay for Hypoxia-inducible factor 1 (HIF1A) Trancription factor using HepaRG (AID 2283503)
Procedure, shortened: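 Gain- or loss-of-signal HIF1A mRNA changes are fitted against a DMSO baseline. HepaRG cultures receive eight concentrations, highest 100 uM, for 48 h in serum-free induction medium with 0.5% DMSO.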

[7] = read-out: 3-Hydroxy-3-Methylglutaryl-CoA Synthase 2 (HMGCS2), HMGCS2 (gene 3158); experiment: LTEA_HepaRG_HMGCS2: Life Technologies and Expression Analysis (LTEA) Assay for 3-Hydroxy-3-Methylglutaryl-CoA Synthase 2 (HMGCS2) using HepaRG (AID 2283504)
Procedure, shortened: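 HepaRG, plated 48 h then switched to serum-free induction media; cmpd 8-pt, max 100 uM, 1/2-log, 0.5% DMSO, n=2, 48 h. HMGCS2 mRNA by Fluidigm TaqMan qRT-PCR, ACTB/GAPDH/POLR2A norm; bidirectional fit vs DMSO.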

HGF (gene 3082) = experiment: LTEA_HepaRG_HGF: Life Technologies and Expression Analysis (LTEA) Assay for Hepatocyte Growth Facto (HGF) using HepaRG (AID 2283505)
Procedure, shortened: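 Read-out is HGF transcript level by qRT-PCR, normalized to three housekeeping genes, fitted bidirectionally against 0.5% DMSO vehicle. Human HepaRG cells received test chemicals for 48 h at up to 100 uM.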

[8] = read-out: Insulin Like Growth Factor 1 (IGF1), IGF1 (gene 3479); experiment: LTEA_HepaRG_IGF1: Life Technologies and Expression Analysis (LTEA) Assay for Insulin Like Growth Factor 1 (IGF1) using HepaRG (AID 2283506)
Procedure, shortened: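 qRT-PCR readout of IGF1 mRNA, normalized to three housekeeping genes, after 48 h chemical exposure of HepaRG cells. Concentrations: 8-point half-log series, top 100 uM, 0.5% DMSO vehicle. Gain or loss fitted against DMSO baseline.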

[9] = read-out: Intercellular Adhesion Molecule 1 (ICAM1), ICAM1 (gene 3383); experiment: LTEA_HepaRG_ICAM1: Life Technologies and Expression Analysis (LTEA) Assay for Intercellular Adhesion Molecule 1 (ICAM1) using HepaRG (AID 2283507)
Procedure, shortened: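 Readout is qRT-PCR mRNA level, normalized to three housekeeping genes and fitted bidirectionally against 0.5% DMSO vehicle. Human HepaRG cultures received compound for 48 h, top concentration 100 uM with half-log dilutions.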

[10] = read-out: Interleukin 6 (IL6), IL6 (gene 3569); experiment: LTEA_HepaRG_IL6: Life Technologies and Expression Analysis (LTEA) Assay for Interleukin 6 (IL6) using HepaRG (AID 2283509)
Procedure, shortened: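 Changes in IL6 mRNA, up or down relative to 0.5% DMSO controls, were derived from concentration-response curves in human HepaRG cells treated for 48 h at up to 100 uM, with ACTB, GAPDH and POLR2A as normalizers.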

[11] = read-out: Interleukin 6 Receptor (IL6R), IL6R (gene 3570); experiment: LTEA_HepaRG_IL6R: Life Technologies and Expression Analysis (LTEA) Assay for Interleukin 6 Receptor (IL6R) using HepaRG (AID 2283510)
Procedure, shortened: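 HepaRG, 48 h exposure, 8-pt half-log series, top 100 uM, 0.5% DMSO vehicle, duplicates. Read-out: TaqMan qRT-PCR of IL6R transcript, housekeeping-gene normalized. Gain or loss fitted relative to DMSO baseline.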

[12] = read-out: Potassium channel subfamily K member 1 (KCNK1), KCNK1 (gene 3775); experiment: LTEA_HepaRG_KCNK1: Life Technologies and Expression Analysis (LTEA) Assay for Potassium channel subfamily K member 1 (KCNK1) using HepaRG (AID 2283511)
Procedure, shortened: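 Human HepaRG cultures receive test chemicals for 48 h in 0.5% DMSO, top concentration 100 uM with half-log dilutions. Induction or suppression of KCNK1 mRNA relative to DMSO is derived by bidirectional fitting of qRT-PCR data.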

[13] = read-out: Keratin 19 (KRT19), KRT19 (gene 3880); experiment: LTEA_HepaRG_KRT19: Life Technologies and Expression Analysis (LTEA) Assay for Keratin 19 (KRT19) using HepaRG (AID 2283512)
Procedure, shortened: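 KRT19 transcript levels, measured by Fluidigm qRT-PCR against three housekeeping genes, are fitted for gain or loss of signal relative to DMSO. Human HepaRG cells receive test chemicals (top 100 uM, half-log steps, 0.5% DMSO) for 48 hours.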

[14] = read-out: JUN Transcription Factor, JUN (gene 3725); experiment: LTEA_HepaRG_JUN: Life Technologies and Expression Analysis (LTEA) Assay for JUN Transcription Factor using HepaRG (AID 2283513)
Procedure, shortened: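 HepaRG, 48 h exposure, 8-pt half-log series top 100 uM, 0.5% DMSO, duplicate. JUN mRNA by qRT-PCR (Fluidigm), housekeeping-normalized (ACTB/GAPDH/POLR2A); bidirectional curve fit vs DMSO baseline.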

[15] = read-out: Lipase C (LIPC), LIPC (gene 3990); experiment: LTEA_HepaRG_LIPC: Life Technologies and Expression Analysis (LTEA) Assay for Lipase C (LIPC) using HepaRG (AID 2283514)
Procedure, shortened: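 In this multiplexed gene-expression screen, human HepaRG cultures received test chemicals for 48 h across eight concentrations with 100 uM highest, in duplicate. Values reflect LIPC mRNA induction or suppression versus DMSO vehicle, from normalized qRT-PCR.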

[16] = read-out: Lipoprotein lipase (LPL), LPL (gene 4023); experiment: LTEA_HepaRG_LPL: Life Technologies and Expression Analysis (LTEA) Assay for Lipoprotein lipase (LPL) using HepaRG (AID 2283515)
Procedure, shortened: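 Concentration-response testing used half-log steps from 100 uM in 0.5% DMSO on human HepaRG cells, 48 h, duplicate wells. Phenobarbital 1 mM served as induction control; LPL mRNA was normalized to ACTB, GAPDH, POLR2A.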

[17] = read-out: matrix metalloproteinase-10 (MMP10), MMP10 (gene 4319); experiment: LTEA_HepaRG_MMP10: Life Technologies and Expression Analysis (LTEA) Assay for matrix metalloproteinase-10 (MMP10) using HepaRG (AID 2283517)
Procedure, shortened: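 In differentiated HepaRG cultures kept in 0.5% DMSO, test chemicals act for 48 h over an eight-point range with a top dose of 100 uM. Expression is then quantified by TaqMan RT-PCR against ACTB, GAPDH and POLR2A.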

Measured: outcome

Chain of Hypoxia-inducible factor 1-alpha (Homo sapiens) (Q16665 whole entry, looked up): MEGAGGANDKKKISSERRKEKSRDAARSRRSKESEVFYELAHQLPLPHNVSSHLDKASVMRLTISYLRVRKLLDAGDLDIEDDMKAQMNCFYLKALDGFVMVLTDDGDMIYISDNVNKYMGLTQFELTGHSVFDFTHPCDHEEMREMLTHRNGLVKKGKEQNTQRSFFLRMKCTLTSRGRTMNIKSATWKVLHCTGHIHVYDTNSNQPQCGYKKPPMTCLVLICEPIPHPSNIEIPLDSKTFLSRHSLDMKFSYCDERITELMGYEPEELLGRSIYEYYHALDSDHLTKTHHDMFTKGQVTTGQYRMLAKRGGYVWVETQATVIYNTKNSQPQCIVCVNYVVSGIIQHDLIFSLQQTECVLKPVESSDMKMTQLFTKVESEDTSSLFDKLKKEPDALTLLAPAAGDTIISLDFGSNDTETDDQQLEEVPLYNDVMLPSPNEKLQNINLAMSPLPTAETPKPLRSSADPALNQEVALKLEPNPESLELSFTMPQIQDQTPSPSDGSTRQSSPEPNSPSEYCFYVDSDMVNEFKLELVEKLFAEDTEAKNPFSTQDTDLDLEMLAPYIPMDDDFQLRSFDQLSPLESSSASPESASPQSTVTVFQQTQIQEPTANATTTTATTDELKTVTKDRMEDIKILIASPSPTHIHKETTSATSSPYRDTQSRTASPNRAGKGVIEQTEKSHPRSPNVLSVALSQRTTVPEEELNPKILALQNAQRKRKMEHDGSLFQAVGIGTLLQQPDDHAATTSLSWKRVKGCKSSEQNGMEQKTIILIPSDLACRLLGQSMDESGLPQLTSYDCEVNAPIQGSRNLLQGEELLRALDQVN

CC(Oc1ccc(Cl)cc1Cl)C(=O)O (configuration not stated)
inactive: all assays above

CN(C)C(=S)SSC(=S)N(C)C
inactive: all assays above

Oc1ccccc1-c1ccccc1
not listed: [16]
inactive: all other assays above

Cc1cc(Cl)ccc1OCC(=O)O
inactive: all assays above

COP(N)(=O)SC (configuration not stated)
inactive: all assays above

CS/C(C)=N/OC(=O)N(C)SN(C)C(=O)O/N=C(\C)SC
inactive: all assays above
